Screening results deposited in PubChem BioAssay by several laboratories.
Hits are enriched below; roughly 2.5% of the tested compounds scored in any of these assays.
LGR2 inh – inhibitors of bursicon-induced LGR2 CRE-luciferase signal, primary screen, cell-based, HEK293, CRE-luciferase reporter, bursicon stimulation | inhibition, % at 9.99 µM | AID 720647, 2013 | actives 0.35% (n = 380,000) | bursicon-stimulated, 4 h | Drosophila bursicon receptor LGR2 (rickets);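 active = drop in luminescence signal, shown as inhibition above about 50% in the replicate tests, limit read from the data, passing the limit was not always enough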;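 also: agonist challenge used bursicon conditioned medium at about half maximal strength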
TWEAK Fn14 block – inhibitors of TWEAK-Fn14 signaling, primary screen, luciferase reporter cells, uHTS; TWEAK-stimulated Fn14 reporter cells, luciferase luminescence, 8 h; inhibition, % at 10 µM; actives 2% (n = 360,000); in the data active = inhibition above about 50%
LMP1 NFkB inh – EBV LMP1-driven NF-kappaB luciferase reporter inhibitors, primary screen, cell-based, luminescence, single point; inhibition, % at 12.5 µM; LMP1-induced NF-kappaB luciferase reporter cells; actives 0.69% (n = 350,000); AID 504558, 2011; in the data active = inhibition above about 41%;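 also: 0% = neutral control wells and 100% = reference inhibitor control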
EWS-Fli block – EWS/Fli-driven NR0B1 reporter inhibitors, primary screen, A673 cells, NR0B1 luciferase, luminescence, MLPCN library; viability-normalised; inhibition, % at 12.6 µM; actives 0.67% (n = 350,000); AID 651661, 2012;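 active = mean inhibition of at least 50% after viability correction, with every replicate also passing that limit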;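 also: firefly luciferase signal divided by Alamar Blue viability fluorescence both relative to DMSO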
TROY signal inh – inhibitors of TROY-driven NF-kB signaling, primary screen, Q293 LMP1-TROYcd cells, NF-kB luciferase, uHTS. actives 0.98% (n = 360,000). inhibition, % at 10 µM. Q293 LMP1-TROYcd NF-kB luciferase reporter, 4 h;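 active = compounds whose plate-normalised and pattern-corrected inhibition of the luciferase reporter signal at the single screening dose is 50% or more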
The depositor's hits bear a star; . = no result shown.

SMILES | LGR2 inh | TWEAK Fn14 block | LMP1 NFkB inh | EWS-Fli block | TROY signal inh
CO[C@H]1CN(C)C(=O)c2cc(NC(=O)c3ccc(Oc4ccccc4)cc3)ccc2OC[C@@H](C)NC[C@@H]1C | -9.7 | . | . | 13.6 | .
CC(=O)c1cccc(-c2ccnc3c2CC(C(=O)NCc2ccccc2)O3)c1 (configuration not stated) | -10.1 | 38.6 | . | 63.1* | 17.7
CCn1c(SCC(=O)Nc2nc(-c3ccc(C)cc3)cs2)nnc1-c1ccccc1O | . | 46.6 | -4.8 | . | 50.4*
Cc1ccc(/C=C2\SC(=S)N(CCCC(=O)Nc3ccccn3)C2=O)cc1 | . | 79.4* | 55.7* | . | 67.7*
O=C1CC(C(=O)N2CCCc3ccccc32)CN1c1ccc(F)cc1 (configuration not stated) | 0.2 | 60.8* | -4.1 | -18.3 | 49.1
c1ccc(Cn2ncc3c(N4CCN(C(c5ccccc5)c5ccccc5)CC4)ncnc32)cc1 | -11.9 | -16.4 | 5.9 | 17.6 | 21.4
O=C(C=C1SCCS1)/C=C/c1ccco1 | . | -7.5 | 85.8* | . | -17.6
CCN(CC)c1ccc2c(cc1=O)[C@@H](NC)CCc1cc(OC)c(OC)c(OC)c1-2 | -1.1 | 10.7 | 22.3 | 60.0* | 19.9
CCCCNc1c(-c2ccc(OC)c(Sc3ccc(OC)cc3)c2)nc2cnccn12 | -13.9 | 12.5 | 4.0 | 20.2 | -13.5
O=C(N[C@H]1CC[C@H](CCNC(=O)c2ccccc2F)O[C@@H]1CO)c1ccc2c(c1)OCO2 | 6.9 | . | . | 4.3 | .
CC(=C/C(=O)O)/C=C/c1ccc([N+](=O)[O-])cc1 | -18.8 | 35.2 | 4.0 | -8.9 | -32.2
CCc1ccc2c(c1)C(=O)C(=O)N2CCS(=O)(=O)c1ccccc1 | -11.1 | -6.2 | -5.3 | . | -27.2
O=C(CN1CCOCC1)Nc1nc(-c2ccc3c(c2)CCN3S(=O)(=O)c2ccccc2)cs1 | 11.7 | 52.8* | 16.7 | . | 46.8
COc1ccc(C2SCC(=O)N2CCc2ccc(OC)c(OC)c2)cc1 (configuration not stated) | -7.7 | 23.9 | -0.3 | 53.9* | 39.2
O=S(=O)(c1ccc(Cl)c(NC(=S)Nc2cccc(O)c2)c1)N1CCOCC1 | 11.6 | -3.3 | -18.0 | -1.0 | -0.3
Cc1ccc(C2=NOC(=O)/C2=C\C=C\c2ccccc2)cc1 | 25.5 | -22.4 | 13.0 | 53.9* | 33.7
O=C(NCc1cc(Br)cc(Br)c1OC(=O)c1ccccc1[N+](=O)[O-])c1ccccc1 | 27.8 | 55.1* | 7.0 | 13.8 | 34.0
O=c1c2cc3c(cc2[nH]c(=S)n1CCN1CCOCC1)OCO3 | . | -7.7 | 4.8 | . | 77.9*
Cc1cc(C(=O)COC(=O)c2cccn2C)c(C)n1Cc1ccco1 | 52.9* | 74.2* | -1.4 | 28.9 | 75.7*
O=C([C@H]1[C@H](CO)[C@H]2Cn3c(ccc(C4=CCCC4)c3=O)[C@@H]1N2C(=O)c1ccncc1)N1CCOCC1 | 2.5 | . | . | -2.6 | .
O=[N+]([O-])c1ccccc1CN1CCN(Cc2ccc3ccccc3c2)CC1 | -8.8 | 64.7* | 11.2 | 9.5 | -8.2
Cc1oc(-c2cc(F)ccc2F)nc1CN1CCC(C(=O)N2CCOCC2)CC1 | 6.3 | -1.7 | -6.2 | -3.3 | 3.4
C[C@H]1CCCCO[C@H](CN(C)C(=O)c2ccncc2)[C@@H](C)CN([C@@H](C)CO)C(=O)c2cc(NC(=O)Cc3ccccc3)ccc2O1 | 7.1 | . | . | -1.1 | .
CCOC(=O)Nc1ccc2c(c1)N(C(=O)CCN(CC)CC)c1ccccc1S2=O (configuration not stated) | 35.8 | 64.5* | 3.2 | 6.0 | 54.5*
Cc1ccc(Cn2c(O)c(N=NC(=S)Nc3ccccc3F)c3ccccc32)cc1 | -3.9 | 11.5 | 26.2 | 44.3 | 6.0
SMILES | LGR2 inh | TWEAK Fn14 block | LMP1 NFkB inh | EWS-Fli block | TROY signal inh
Cc1occc1C(=O)N/N=C/C=C/c1ccc(N(C)C)cc1 | -24.6 | -8.0 | -14.3 | . | 7.3
COc1cc2oc3ccc(C#Cc4ccc(N)cc4)cc3c(=O)c2cc1OC | -74.3 | -87.4 | -29.0 | -1.5 | -90.3
C#CCn1c(=O)c2c(ncn2C)n(C)c1=O | 1.1 | -11.4 | 43.7* | -1.1 | -12.1
CC1(C)C2CCC1(C)C(OCC[N+](C)(C)CC(=O)OC1CCCCC1)C2 (configuration not stated) | -22.1 | 11.5 | 68.3* | 14.7 | 20.4
COc1ccc(CNC(=O)C[C@H]2C[C@@H]3c4cc(NS(=O)(=O)c5ccc(F)cc5)ccc4O[C@@H]3[C@H](CO)O2)cc1 | 10.8 | . | . | -2.3 | .
CCN(CC)CCN1C(=O)/C(=C\c2ccc(Cl)c([N+](=O)[O-])c2)SC1=Nc1ccc(OC)cc1 | 19.4 | 99.0* | 30.1 | 59.7* | 74.1*
c1cncc(-c2ccc3ncnc(NCc4cccs4)c3c2)c1 | -21.2 | 20.4 | 20.5 | 2.9 | 11.2
